# Source: PubChem BioAssay
# For some of these results: Results with a measured potency or affinity are listed apart. The source made the active and inactive calls. Unless noted, no rule for the calls is given here.
# Tests used:
# [1] = antimalarial activity against Dd2 strain (AID 2302;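 active = growth inhibition above 50% at the single 2 µM test dose, taken to imply half-maximal potency below 2 µM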;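 also: 0% = DMSO untreated growth and 100% = chloroquine plus artemisinin killed control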); conditions: P. falciparum Dd2 in RBCs, LDH growth readout, 72 h; at 2 µM; hits give high values
# [2] = human hepatoma cell viability loss – ATP luminescence, cytotoxicity control for P. falciparum antimalarial project, primary screen (AID 2303;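 active = inhibition above 50%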;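 also: 0% = DMSO wells and 100% = digitonin-killed cells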); conditions: HepG2 viability, 24-48 h, at 10 µM, hits give high values
# [3] = biological target: L-lactate dehydrogenase (Plasmodium falciparum (isolate CDC / Honduras)) (UniProt Q27743); test: PfLDH activity inhibition – cell lysate, 3D7 strain, counter-screen for P. falciparum growth inhibition project (AID 2304);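 also: 0% = vehicle and 100% = reference inhibitor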; conditions: P. falciparum 3D7 crude extract, LDH APAD/NBT absorbance; at 2 µM; hits give high values
# Chain of L-lactate dehydrogenase (Plasmodium falciparum (isolate CDC / Honduras)) (Q27743 whole entry, looked up): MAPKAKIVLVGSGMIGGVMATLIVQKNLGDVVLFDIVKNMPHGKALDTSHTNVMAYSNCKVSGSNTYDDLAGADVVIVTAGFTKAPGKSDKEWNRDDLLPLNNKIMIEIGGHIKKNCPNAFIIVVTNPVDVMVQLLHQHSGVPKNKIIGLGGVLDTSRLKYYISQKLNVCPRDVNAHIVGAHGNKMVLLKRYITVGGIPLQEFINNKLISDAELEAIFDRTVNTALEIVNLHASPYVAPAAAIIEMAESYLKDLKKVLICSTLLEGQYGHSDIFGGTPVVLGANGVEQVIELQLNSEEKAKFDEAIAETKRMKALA
# [4] = inhibition of 3D7 malaria parasite growth – strain 3D7 (AID 2306);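 also: 0% = DMSO wells and 100% = chloroquine plus artemisinin control wells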; conditions: P. falciparum 3D7 erythrocytic growth, LDH absorbance, 72 h; at 2 µM; hits give high values
# [5] = biological target: Calcium-dependent protein kinase 1 (Plasmodium falciparum (isolate 3D7)) (UniProt P62344); test: PfCDPK1 kinase inhibitors, biochemical, TCAMS library (AID 1159585; cut-off not given, nearly all actives have IC50 up to about 0.98 µM;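 also: inhibitors leave more ATP so luminescence rises with inhibition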); conditions: recombinant PfCDPK1, Kinase-Glo ATP depletion luminescence
# Chain of Calcium-dependent protein kinase 1 (Plasmodium falciparum (isolate 3D7)) (P62344 whole entry, looked up): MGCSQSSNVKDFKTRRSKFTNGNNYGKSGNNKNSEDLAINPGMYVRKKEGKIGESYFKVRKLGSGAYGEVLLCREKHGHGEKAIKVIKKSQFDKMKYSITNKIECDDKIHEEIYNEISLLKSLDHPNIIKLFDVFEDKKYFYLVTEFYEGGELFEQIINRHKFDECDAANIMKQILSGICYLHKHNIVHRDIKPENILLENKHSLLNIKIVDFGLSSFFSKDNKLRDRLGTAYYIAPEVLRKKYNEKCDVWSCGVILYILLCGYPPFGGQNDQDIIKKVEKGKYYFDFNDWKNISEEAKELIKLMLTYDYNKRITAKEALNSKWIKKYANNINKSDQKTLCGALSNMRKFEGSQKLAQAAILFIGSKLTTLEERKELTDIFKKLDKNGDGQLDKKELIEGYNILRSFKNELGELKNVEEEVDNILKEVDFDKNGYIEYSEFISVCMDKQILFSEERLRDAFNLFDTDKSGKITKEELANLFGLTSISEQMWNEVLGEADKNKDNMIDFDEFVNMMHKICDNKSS
# [6] = biological target: Plasmodium falciparum protein kinase 6 (PK6, PF3D7_1337100) (UniProt Q8IDW1); test: PfPK6 kinase inhibitors, biochemical, TCAMS library (AID 1159586); conditions: recombinant PfPK6, Kinase-Glo ATP depletion luminescence
# Chain of Plasmodium falciparum protein kinase 6 (PK6, PF3D7_1337100) (Q8IDW1 1-305): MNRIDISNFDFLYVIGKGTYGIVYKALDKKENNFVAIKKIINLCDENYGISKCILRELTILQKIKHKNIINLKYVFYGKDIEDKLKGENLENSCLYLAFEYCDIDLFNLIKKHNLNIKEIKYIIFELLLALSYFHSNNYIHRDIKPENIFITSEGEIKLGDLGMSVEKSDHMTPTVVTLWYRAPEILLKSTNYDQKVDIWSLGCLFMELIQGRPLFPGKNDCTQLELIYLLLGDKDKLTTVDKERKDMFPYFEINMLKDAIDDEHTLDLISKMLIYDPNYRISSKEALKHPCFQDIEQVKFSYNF
# [7] = biological target: Protein kinase 7 (PK7), Plasmodium falciparum 3D7 (PF3D7_0213400) (UniProt Q7YTF7); test: inhibition of Plasmodium PK7 catalytic activity – biochemical, TCAMS antimalarial set, Kinase-Glo luminescence (AID 1159587); conditions: recombinant PfPK7, Kinase-Glo ATP depletion luminescence
# Chain of Protein kinase 7 (PK7), Plasmodium falciparum 3D7 (PF3D7_0213400) (Q7YTF7 1-343): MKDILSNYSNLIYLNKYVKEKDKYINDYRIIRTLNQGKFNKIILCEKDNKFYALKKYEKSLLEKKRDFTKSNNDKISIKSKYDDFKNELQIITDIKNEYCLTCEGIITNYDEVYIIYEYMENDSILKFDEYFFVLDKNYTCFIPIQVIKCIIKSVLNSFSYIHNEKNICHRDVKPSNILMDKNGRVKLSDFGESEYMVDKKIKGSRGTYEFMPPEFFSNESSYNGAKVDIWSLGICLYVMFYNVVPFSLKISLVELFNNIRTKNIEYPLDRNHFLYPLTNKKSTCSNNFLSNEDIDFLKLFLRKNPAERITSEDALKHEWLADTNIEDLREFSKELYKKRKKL
# [8] = biological target: Calcium-dependent protein kinase 4 (Plasmodium falciparum (isolate 3D7)) (UniProt Q8IBS5); test: PfCDPK4 kinase inhibitors, biochemical, TCAMS library (AID 1159588; cut-off not given, nearly all actives have IC50 up to about 0.91 µM); conditions: recombinant PfCDPK4, Kinase-Glo ATP depletion luminescence
# Chain of Calcium-dependent protein kinase 4 (Plasmodium falciparum (isolate 3D7)) (Q8IBS5 whole entry, looked up): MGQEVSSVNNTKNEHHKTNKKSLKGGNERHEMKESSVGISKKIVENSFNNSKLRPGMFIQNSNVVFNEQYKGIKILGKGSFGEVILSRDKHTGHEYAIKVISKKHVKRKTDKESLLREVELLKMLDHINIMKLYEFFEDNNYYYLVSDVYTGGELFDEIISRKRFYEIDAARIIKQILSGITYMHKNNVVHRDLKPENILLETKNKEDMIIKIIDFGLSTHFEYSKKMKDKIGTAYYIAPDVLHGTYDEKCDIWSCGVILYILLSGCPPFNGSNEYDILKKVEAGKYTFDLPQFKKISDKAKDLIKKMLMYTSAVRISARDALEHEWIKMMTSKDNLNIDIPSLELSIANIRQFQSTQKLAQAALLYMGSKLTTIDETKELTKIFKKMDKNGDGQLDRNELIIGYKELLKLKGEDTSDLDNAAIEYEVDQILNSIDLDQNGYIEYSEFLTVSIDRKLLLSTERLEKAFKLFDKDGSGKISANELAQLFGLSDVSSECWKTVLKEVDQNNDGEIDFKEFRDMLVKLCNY
Compound,growth inhibition [1],inhibition [2],inhibition [3],growth inhibition [4],outcome [5],outcome [6],outcome [7],outcome [8]
Cc1cc(NC2CCN(CC3CCCCC3)C2)nc(Nc2ccc(Cl)cc2)n1 (stereo not drawn),83% (active),26% (inactive),-2% (inactive),98% (active),inactive,inactive,inactive,inactive
CN(CCN1CCC(c2c[nH]c3ccccc23)CC1)C(=O)OCCCCCNC(=O)/C=C/c1ccc(Cl)c(Cl)c1,44% (inactive),39% (inactive),-4% (inactive),95% (active),inactive,inactive,inactive,inactive
CC(CN1CCN(C)CC1)C(=O)Nc1cccc(-c2ccc(-c3nc4ccccc4[nH]3)s2)c1 (stereo not drawn),59% (active),2% (inactive),2% (inactive),97% (active),inactive,inactive,inactive,inactive
CCc1sc(CN(CCCNc2cc(=O)c3ccccc3[nH]2)Cc2sc(CC)c(Br)c2-c2ccsc2)c(-c2ccsc2)c1Br,98% (active),10% (inactive),0% (inactive),99% (active),inactive,inactive,inactive,inactive
FC(F)(F)c1ccc2nc(-c3ccc(-c4ccc(CNCc5cnn(-c6ccccc6)n5)cc4)s3)[nH]c2c1,89% (active),27% (inactive),-2% (inactive),100% (active),inactive,inactive,inactive,inactive
Cc1c(-c2ccccc2)ccc2[nH]cc(CC#N)c12,85% (active),2% (inactive),-2% (inactive),95% (active),inactive,inactive,inactive,inactive
CCN1CCC(N(Cc2ccc(-c3ccc(C(F)(F)F)cc3)cc2)C(=O)Cn2c(CCc3cccc(F)c3F)cc(=O)c3ccc(OCc4ccccc4)cc32)CC1,86% (active),60% (active),3% (inactive),102% (active),inactive,inactive,inactive,inactive
CCc1c[nH]c2c(N(c3ccccc3)S(C)(=O)=O)cc(C(=O)N[C@@H](Cc3ccccc3)[C@H](O)CNC(C)(C)CCCC(C)C)cc12,96% (active),99% (active),-1% (inactive),98% (active),inactive,inactive,inactive,inactive
O=C(NCc1ccccc1)c1nn(CCCN2CCC(N3CCCC3)CC2)cc1-c1ccc(Cl)c(Cl)c1,89% (active),29% (inactive),0% (inactive),103% (active),inactive,inactive,inactive,inactive
Cc1ccc2nc(/C=C/c3cccc4cc[nH]c34)[nH]c2c1,92% (active),9% (inactive),-3% (inactive),100% (active),inactive,inactive,inactive,inactive
COc1ccc(-c2cc(C(=O)Nc3ccc(CCCN(C)Cc4ccc(OC)c(OC)c4)cc3)c3ccccc3n2)cc1,47% (inactive),40% (inactive),-3% (inactive),92% (active),inactive,inactive,inactive,inactive
CC(Oc1ccc(Cl)cc1Cl)c1nc(-c2ccc(NC(=O)c3ccco3)cc2)no1 (stereo not drawn),82% (active),7% (inactive),0% (inactive),92% (active),inactive,inactive,inactive,inactive
CC(CN(C)C)Oc1ccc2[nH]c(-c3cccc(OCc4ccccc4)c3)nc2c1C#N (stereo not drawn),94% (active),57% (active),-2% (inactive),101% (active),inactive,inactive,inactive,inactive
Cc1nc2c(c(O)c1Cl)-c1ccc(Oc3cccc(C(F)(F)F)c3)cc1C2=O,95% (active),25% (inactive),-6% (inactive),94% (active),inactive,inactive,inactive,inactive
Fc1cc(Cl)ccc1Nc1ccnc2cc(-c3ccc(CN4CCNCC4)o3)ccc12,99% (active),16% (inactive),1% (inactive),100% (active),inactive,inactive,inactive,inactive
COc1ccc(-c2ccc(NC(=O)c3cccc(Cl)c3)c(F)c2)cc1CNC(C)C,14% (inactive),19% (inactive),-5% (inactive),93% (active),inactive,inactive,inactive,inactive
CCC1CCCCN1S(=O)(=O)c1ccc(OC)c(N2CCN(C(=O)C(Cl)(Cl)Cl)CC2)c1 (stereo not drawn),29% (inactive),9% (inactive),5% (inactive),89% (active),inactive,inactive,inactive,inactive
O=C(c1cccc(-c2noc(C(F)(F)F)n2)c1)N1CCN(c2ccncc2)CC1,56% (active),14% (inactive),3% (inactive),90% (active),inactive,inactive,inactive,inactive
CCCc1cc(=O)[nH]c(-n2nc(C)cc2NC(=O)c2cc3ccccc3o2)n1,63% (active),39% (inactive),-2% (inactive),90% (active),inactive,inactive,inactive,inactive
COc1ccc(C(=O)Nc2nonc2-c2ccc(OC)c(OC)c2)cc1Cl,97% (active),6% (inactive),0% (inactive),97% (active),inactive,inactive,inactive,inactive
CCCCCCN1CCN(Cc2cccc(NC(=O)c3cccc(OCC)c3)c2)CC1,48% (inactive),65% (active),0% (inactive),85% (active),inactive,inactive,inactive,inactive

Compound,growth inhibition [1],inhibition [2],inhibition [3],growth inhibition [4],outcome [5],outcome [6],outcome [7],outcome [8]
Cc1ccc2nc(C)n(C3CCN(C(=O)Cc4ccccc4C)CC3)c2c1,100% (active),2% (inactive),1% (inactive),100% (active),inactive,inactive,inactive,inactive
CO/C(=C\C=C\c1cc2cc(Cl)c(Cl)cc2[nH]1)C(=O)NC1C[C@H]2CCC[C@@H](C1)N2C (stereo partly drawn),51% (active),42% (inactive),-2% (inactive),93% (active),inactive,inactive,inactive,inactive
COC(=O)c1ccc(CCC(C)NCC(O)c2cccc(C(F)(F)F)c2)cc1 (stereo not drawn),99% (active),16% (inactive),-7% (inactive),99% (active),inactive,inactive,inactive,inactive
COc1cc(C(=O)N2CCOC(CCN3CCC(c4ccc(Cl)cc4)CC3)(c3ccc(Cl)c(Cl)c3)C2)cc(OC)c1OC (stereo not drawn),80% (active),44% (inactive),6% (inactive),91% (active),inactive,inactive,inactive,inactive
CC(C)Cc1nc(N)nc(N)c1-c1ccc(Cl)cc1,3% (inactive),5% (inactive),6% (inactive),96% (active),inactive,inactive,inactive,inactive
CC(=O)c1cccc2[nH]c(C(=O)NC3CCC(CCN4CCc5ccc(C#N)cc5C4)CC3)cc12 (stereo not drawn),0% (inactive),12% (inactive),1% (inactive),96% (active),inactive,inactive,inactive,inactive
CC(=O)Nc1ncc(C(=O)Nc2cccc(-c3ccc(-c4nc5ccccc5[nH]4)cc3)c2)s1,66% (active),12% (inactive),-9% (inactive),101% (active),inactive,inactive,inactive,inactive
COc1ccc(CNCc2cccc(-c3cccc(-c4nc5c(C)cccc5[nH]4)c3)c2)cc1,60% (active),31% (inactive),-4% (inactive),102% (active),inactive,inactive,inactive,inactive
CS(=O)(=O)Nc1ccc(-c2ccc3ccnc(N)c3c2)cc1,75% (active),31% (inactive),-3% (inactive),85% (active),inactive,inactive,inactive,inactive
Oc1ccc(Nc2nc(NCc3ccccc3)c3ccccc3n2)cc1,100% (active),33% (inactive),3% (inactive),101% (active),inactive,inactive,inactive,inactive
COc1ccc(CCNC(=O)c2ccc(-n3cc(NC(=O)c4cccnc4)cn3)cc2)cc1OC,89% (active),17% (inactive),3% (inactive),90% (active),inactive,inactive,inactive,inactive
Cc1ccc(OCC2CCN(c3ncc(C(=O)NC4CC4)cc3Cl)CC2)cc1,72% (active),2% (inactive),0% (inactive),88% (active),inactive,inactive,inactive,inactive
CNCCNCc1ccc(-c2ccc(-c3nc4ccc(F)cc4[nH]3)s2)cc1,55% (active),22% (inactive),2% (inactive),99% (active),inactive,inactive,inactive,inactive
c1ccc(Oc2ccc(Nc3ccnc4ccc(-c5ccccn5)cc34)cc2)cc1,10% (inactive),4% (inactive),-5% (inactive),80% (active),inactive,inactive,inactive,inactive
CCNC(=O)NC1CCN(Cc2c(-c3cccs3)nc3ccccc3c2C(=O)N[C@@H](C)C2CCCCC2)CC1,96% (active),-1% (inactive),-2% (inactive),95% (active),inactive,inactive,inactive,inactive
Cc1cccc2[nH]c(-c3ccc(-c4ccc(CN5CCCCC5)cc4)s3)nc12,87% (active),16% (inactive),-2% (inactive),99% (active),inactive,inactive,inactive,inactive
Oc1ccc(CCNc2nc(NCCCOc3ccccc3-c3ccc(C(F)(F)F)cc3)nc(N3CCNCC3)n2)cc1,49% (inactive),64% (active),0% (inactive),101% (active),inactive,inactive,inactive,inactive
CCCCCCCN1CC[C@@H](CCCc2ccnc3ccc(OC)cc23)[C@@H](CCN)C1,11% (inactive),50% (active),-5% (inactive),102% (active),inactive,inactive,inactive,inactive
CO/C(=C\C=C\c1cc2cc(Cl)c(Cl)cc2[nH]1)C(=O)Nc1ccc(NCCN(C)C)nc1,56% (active),27% (inactive),-1% (inactive),93% (active),inactive,inactive,inactive,inactive
Clc1ccc2c(NCCc3ccccc3)ccnc2c1,99% (active),31% (inactive),-3% (inactive),93% (active),inactive,inactive,inactive,inactive
